Measured values taken from PubChem BioAssay (NCI).
The panel holds about 83,000 compounds, 20% with a hit somewhere; the sample as a whole holds those more often.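 Interpretation: 100, growth as untreated; towards 0, rising growth inhibition; 0, no net growth; 0 to -100, cell death. Compounds scoring below 10 were considered active.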 Activity calls are given as the source filed them.

What was measured:
Experiment in all cases: NCI-60 one-dose screen, 48 h (100 = growth as untreated, 0 = no growth, -100 = all killed)
Conditions in all cases: 10 µM unless noted
[1] = tested on: SK-MEL-2 melanoma
[2] = tested on: EKVX NSCLC
[3] = tested on: SN12C renal
[4] = tested on: TK-10 renal
[5] = tested on: ACHN renal
[6] = tested on: CAKI-1 renal
[7] = tested on: A498 renal
[8] = tested on: MOLT-4 leukemia
[9] = tested on: SR leukemia
[10] = tested on: RPMI-8226 leukemia
[11] = tested on: OVCAR-8 ovarian
[12] = tested on: OVCAR-5 ovarian
[13] = tested on: OVCAR-4 ovarian
[14] = tested on: SK-OV-3 ovarian
[15] = tested on: IGROV1 ovarian
[16] = tested on: OVCAR-3 ovarian
[17] = tested on: HS 578T breast
[18] = tested on: NCI/ADR-RES ovarian
[19] = tested on: CCRF-CEM leukemia
[20] = tested on: UO-31 renal

Measured: growth

Cc1cc(C)c2c(-c3nnc(N)s3)cc(=O)oc2c1
inactive: [1] 114% | [2] 97.2% | [3] 99.3% | [4] 108% | [5] 105% | [6] 89.3% | [7] 79.9% | [8] 106% | [9] 105% | [10] 72.3% | [11] 102% | [12] 103% | [13] 100% | [14] 108% | [15] 101% | [16] 105% | [17] 92.4% | [18] 102%

CC1=NOC(=O)/C1=C\c1ccc(O)cc1
inactive: [1] 113% | [2] 104% | [3] 101% | [4] 102% | [5] 101% | [6] 95.4% | [7] 86.7% | [19] 94.1% | [8] 102% | [10] 109% | [11] 98.3% | [12] 99.8% | [13] 106% | [14] 103% | [15] 104% | [16] 103% | [17] 98.3% | [18] 106%

O=c1ssc(Cl)c1-c1ccccc1
inactive: [1] 155% | [2] 94.9% | [3] 93.9% | [4] 126% | [5] 104% | [6] 90.5% | [7] 108% | [19] 98.1% | [9] 124% | [10] 111% | [11] 89.4% | [12] 88.7% | [13] 98.4% | [14] 118% | [15] 83.7% | [16] 126% | [17] 104% | [18] 95.9%

Clc1cc(Cl)cc(Nc2ccc3cc(OCCCN4CCOCC4)ccc3n2)c1
inactive: [1] 63.9% | [2] 69.3% | [3] 60.1% | [4] 47% | [5] 42% | [6] 75.3% | [7] 51% | [19] 12.9% | [11] 44.4% | [12] 65.7% | [13] 46.8% | [14] 67.4% | [15] 58% | [16] 60% | [17] 25% | [18] 51%
active: [9] 1.31% | [10] -2.42%

NC[C@H](O)c1ccc(O)c(O)c1
inactive: [1] 110% | [3] 85.4% | [20] 103% | [4] 97.7% | [5] 90.1% | [6] 109% | [7] 112% | [8] 115% | [10] 104% | [11] 96.3% | [12] 84.4% | [13] 123% | [14] 102% | [15] 118% | [16] 108% | [17] 113% | [18] 92.1%
active: [19] -46.2%

COc1ccc(-c2ccc3c(c2)sc2nc(-c4ccc(F)cc4)cn23)cc1
inactive: [1] 73.4% | [2] 82.6% | [3] 87.9% | [4] 75.6% | [5] 92.9% | [6] 100% | [7] 76.8% | [19] 98.8% | [9] 93.4% | [10] 76.7% | [11] 68.5% | [12] 70.7% | [13] 73.6% | [14] 84.2% | [15] 100% | [16] 88% | [17] 99.2% | [18] 85.5%

COc1ccc2c(c1)O/C(=C/c1ccc(OCC(=O)c3ccccc3)cc1)C2=O
inactive: [1] 108% | [2] 97% | [3] 107% | [4] 115% | [5] 99.5% | [6] 103% | [8] 90.3% | [9] 72.7% | [10] 99.7% | [11] 111% | [12] 88.6% | [13] 113% | [14] 125% | [16] 90.1% | [17] 350% | [18] 93.1%

Cc1cc(NCCCCNc2ccnc3cc(Cl)ccc23)nc(Nc2ccc(C(=O)N3CCCC3)cc2)n1
active: [19] 2.01% | [9] -28.9% | [10] 2.17%
inactive: [1] 91.2% | [2] 79% | [3] 70.4% | [4] 115% | [5] 60.7% | [6] 97.1% | [7] 62.6% | [11] 11.5% | [12] 108% | [13] 48.4% | [14] 106% | [15] 81.9% | [16] 60.6% | [17] 89.8% | [18] 94.8%

O=C(Nc1ccc(Nc2ccncc2)cc1)c1ccc(C(=O)Nc2ccc(Nc3ccncc3)cc2)cc1
active: [10] 3.64%
inactive: [1] 53.7% | [2] 91.8% | [3] 88.1% | [4] 137% | [5] 97.2% | [6] 81.6% | [7] 117% | [8] 71.5% | [9] 52.4% | [11] 74.5% | [12] 51.1% | [13] 68.1% | [14] 68% | [15] 75.8% | [16] 111% | [17] 88.2% | [18] 109%

COc1ccc(C2=NN(C(=O)c3cc(OC)c(OC)c(OC)c3)C(c3ccc(Cl)cc3)C2)cc1OC (centres undefined)
active: [7] -1.72% | [19] -2.55% | [8] 9.1% | [10] -18.4% | [16] -35.2% | [17] 0.152% | [18] -36.3%
inactive: [1] 39.5% | [2] 53.4% | [3] 39.5% | [4] 25.4% | [5] 43.3% | [6] 26.6% | [11] 34.4% | [12] 41.4% | [13] 52% | [14] 25.8% | [15] 36.7%

Cc1c(C(=O)N[C@@H](Cc2ccccc2)C(=O)C(=O)NCCc2ccccc2)[nH]c2ccccc2c1=O
inactive: [1] 111% | [2] 97.1% | [3] 83.4% | [5] 101% | [6] 95.9% | [7] 86.5% | [19] 104% | [8] 86.8% | [10] 89.8% | [12] 102% | [13] 94% | [14] 107% | [15] 95.3% | [16] 105% | [17] 105% | [18] 100%

Clc1ccc(-c2c3ccc(=[N+]4CCCCC4)cc-3oc3cc(N4CCCCC4)ccc23)cc1
active: [1] -77.4% | [3] -79.1% | [20] -83.9% | [4] -94.8% | [5] -94.4% | [6] -75.2% | [7] -97.5% | [19] 0.54% | [8] -32.1% | [10] -41.9% | [11] -50.6% | [12] -90.3% | [13] -82.5% | [14] -95.8% | [15] -77% | [16] -98.3% | [17] -26.1% | [18] -65.7%

O=C(O)c1ccc2c(c1Cl)C(=O)c1ccccc1C2=O
inactive: [1] 70.2% | [2] 20.9% | [3] 98.8% | [4] 130% | [5] 99.1% | [6] 89.4% | [7] 111% | [8] 78.1% | [9] 70.7% | [10] 104% | [11] 118% | [12] 102% | [13] 81.3% | [14] 102% | [15] 167% | [16] 99.5% | [17] 123% | [18] 97.5%

CC(C)CC(NC(=O)CN(Cc1ccccc1)S(C)(=O)=O)C(=O)O (centres undefined)
inactive: [1] 125% | [2] 97.9% | [3] 108% | [4] 93.9% | [5] 102% | [6] 62.2% | [7] 95.3% | [19] 98.2% | [8] 94.7% | [10] 102% | [11] 100% | [12] 94% | [13] 104% | [14] 90.9% | [16] 96.6% | [17] 91.6% | [18] 98.9%

Cc1ccccc1NC(=O)N/C(N)=N/c1nc(-c2cccc([N+](=O)[O-])c2)cs1
inactive: [1] 37.3% | [2] 49.3% | [3] 54.8% | [4] 101% | [5] 53.7% | [6] 26.4% | [19] 35.9% | [8] 30.2% | [10] 34.1% | [11] 67.3% | [12] 76.3% | [13] 56.5% | [14] 57.2% | [15] 37.1% | [16] 26.9% | [17] 11.2%
active: [7] -3.64% | [18] 2.74%

O=C(Nc1cccc2c(O)c(N=Nc3ccc(S(=O)(=O)Nc4nccs4)cc3)cc(N=Nc3ccc(S(=O)(=O)Nc4nccs4)cc3)c12)C(Cl)Cl
active: [10] -10.9%
inactive: [1] 52.6% | [2] 90.5% | [3] 111% | [4] 122% | [5] 57.4% | [6] 76.8% | [7] 85% | [19] 72.5% | [8] 153% | [11] 59.1% | [12] 112% | [13] 90.3% | [14] 107% | [16] 35.9% | [17] 56.4% | [18] 101%

COC(=O)c1c2c(c[n+]([O-])c1C)C(=O)C=CC2=O
inactive: [1] 58.5% | [2] 101% | [3] 59.7% | [4] 101% | [5] 14.2% | [6] 62.1% | [7] 106% | [10] 57.6% | [11] 35.3% | [12] 118% | [14] 97% | [17] 86.3% | [18] 97.1%
active: [8] -17.4% | [13] -13.2% | [15] 2.42% | [16] -66.3%
